These results are taken from PubChem BioAssay (NCATS).

Molecules are shown by their SMILES. Results filed as inconclusive are left out. Active and inactive are the calls of the source. The call rests on the fitted dose curve; in most records, active means well fitted cell-killing curve with a large enough effect; inconclusive means small, poorly fitted or top-dose-only effect, or effect the other way; inactive means no such curve, though single readings can be large or run the other way.

A short description of test [1]: Quantitative High-Throughput drug screen in 47 multiple myeloma cell lines against the NCATS MIPE library collection: U266_ATCC cell viability assay (AID 1919864). Further: nearly all actives have a fitted effect of over 35% in size. In short, it runs like this: (§1)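 qHTS format: cells plated (500/well), pin-dosed with MIPE 4.0 compounds, kept 48 h at 37 °C. Readout was CellTiter-Glo luminescence, median RLU.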
Test [2] can be described thus: Quantitative High-Throughput drug screen in 47 multiple myeloma cell lines against the NCATS MIPE library collection: XG6_PLB cell viability assay (AID 1919865). Further: nearly all actives have a fitted effect of over 40% in size. In short, it runs like this:
as §1

Test [3] in a line: Quantitative High-Throughput drug screen in 47 multiple myeloma cell lines against the NCATS MIPE library collection: XG1_PLB cell viability assay (AID 1919866). Further: nearly all actives have a fitted effect of over 35% in size. The gist of the method: as §1
Test [4] in a line: Quantitative High-Throughput drug screen in 47 multiple myeloma cell lines against the NCATS MIPE library collection: PCM6_Riken cell viability assay (AID 1919870). Further: nearly all actives have a fitted effect of over 30% in size. In short, it runs like this:
as §1

A short description of test [5]: Quantitative High-Throughput drug screen in 47 multiple myeloma cell lines against the NCATS MIPE library collection: RPMI8226_ATCC cell viability assay (AID 1919871). Further: nearly all actives have a fitted effect of over 30% in size. The gist of the method: as §1
The nature of test [6]: Quantitative High-Throughput drug screen in 47 multiple myeloma cell lines against the NCATS MIPE library collection: OPM2_DSMZ cell viability assay (AID 1919872). Further: nearly all actives have a fitted effect of over 30% in size. The gist of the method: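 Inhibition of cell viability is measured here. Each line was plated at 500 cells per well, treated with MIPE 4.0 drugs, kept 48 hours at 37C, then assayed for ATP content by CellTiter-Glo luminescence.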

A short description of test [7]: Quantitative High-Throughput drug screen in 47 multiple myeloma cell lines against the NCATS MIPE library collection: KMS11_JCRBsus cell viability assay (AID 1919873). Further: nearly all actives have a fitted effect of over 50% in size. In short, it runs like this: as §1
Test [8] can be described thus: Quantitative High-Throughput drug screen in 47 multiple myeloma cell lines against the NCATS MIPE library collection: VP6_DJ cell viability assay (AID 1919867). Further: nearly all actives have a fitted effect of over 40% in size. In short, it runs like this:
as §1

Test [9] in a line: Quantitative High-Throughput drug screen in 47 multiple myeloma cell lines against the NCATS MIPE library collection: PE2_PLB cell viability assay (AID 1919869). Further: nearly all actives have a fitted effect of over 35% in size. The gist of the method: as §1
Test [10] can be described thus: Quantitative High-Throughput drug screen in 47 multiple myeloma cell lines against the NCATS MIPE library collection: UTMC2_PLB cell viability assay (AID 1919868). Further: nearly all actives have a fitted effect of over 55% in size. Conditions: CellTiter-Glo ATP luminescence, 48 h; viability (% of DMSO control): at 45.8 µM (top of the series). In short, it runs like this:
as §1
In general terms: ATP-based viability assays read luminescence as a measure of living cells.
Potency means the concentration at half of the fitted maximal effect.

As to `O=[N+]([O-])c1cn2c(n1)OC[C@@H](OCc1ccc(OC(F)(F)F)cc1)C2`, the Potency in test [1] was 18.7 µM (active). Moreover, the Potency entry in test [2], in test [3], in test [4], in test [5], in test [6] and in test [7] was “inactive” each time.
Regarding `c1ccc(CNc2nc(NCc3ccccc3)c3ccccc3n2)cc1`, the Potency was 14.8 µM (active) in [1]; 8.33 µM (active) in [2]; 7.43 µM (active) in test [3]; 8.33 µM (active) in test [8]; 11.8 µM (active) in test [9]; 8.33 µM (active) in test [4]. Besides, in test [7], the Potency was 11.8 µM (active).
With `CC(=O)O[C@]1(C(C)=O)CC[C@H]2[C@@H]3C=C(C)C4=CC(=O)CC[C@]4(C)[C@@H]3CC[C@@]21C`, the Potency was 8.33 µM (active) in test [1]; 4.18 µM (active) in test [2]; 6.62 µM (active) in test [3]; 7.43 µM (active) in test [8]; 6.62 µM (active) in [4]; 14.8 µM (active) in [5]. Further, the Potency result in test [6] and in test [7] was “inactive” in each case.
Take `N#CNC(=NCCCCCCOc1ccc(Cl)cc1)Nc1ccncc1`: the Potency in test [1] was 18.7 µM (active); in test [2], 18.7 µM (active); in test [4], 0.001 µM (active); in [5], 0.0418 µM (active); in test [6], 0.0148 µM (active); in test [7], 0.0026 µM (active). The Potency result in test [3] and in test [10] was “inactive” throughout.
For the compound `COC(=O)[C@@H]1CC2=CC(=O)CC[C@]2(C)[C@@]23O[C@@H]2C[C@@]2(C)[C@H](CC[C@@]24CCC(=O)O4)[C@@H]13`, the Potency entry in [1], in test [2], in test [3], in [9], in test [4] and in [5] was “inactive” each time. Also, the Potency result in test [6] and in [7] was “inactive” in each case.
On to `N#Cc1c(C2CCNCC2)cc(-c2c(O)cccc2OCC2CC2)nc1N`, for which the Potency in test [1] is 13.2 µM (active); in test [2] it was 1.05 µM (active); in [3], 4.18 µM (active); in [8], 18.7 µM (active); in [9], 18.7 µM (active); in [4], 8.33 µM (active). Also, the results for the Potency in [5] and in test [7] were 20.9 µM (active) and 18.7 µM (active), respectively.
Turning to `CC(O)(C#Cc1ccc2c(c1)N(c1nc(N)ncc1Cl)CC2)c1nccs1` (stereo unspecified), the Potency in test [1] was 16.6 µM (active); in [2], 4.18 µM (active); in test [3], 4.69 µM (active); in test [8] it was 5.26 µM (active); in test [9], 8.33 µM (active); in [7], 18.7 µM (active).
For `NC(=O)N1CCC(CC(=O)N2CCC([C@H]3c4ncc(Br)cc4CCc4cc(Cl)cc(Br)c43)CC2)CC1`, the Potency in test [1] is 18.7 µM (active); in test [2] it was 16.6 µM (active); in [3] it was 5.26 µM (active); in test [8], 13.2 µM (active); in [9], 14.8 µM (active); in test [4] it was 20.9 µM (active). Moreover, the Potency was 16.6 µM (active) in test [5] and 10.5 µM (active) in test [7].
Take `OCCNC1CCCc2c1[nH]c1ccc(-c3ccccc3)cc21` (stereo unspecified): the Potency in [1] is 20.9 µM (active); in test [2], 26.4 µM (active); in [3] it was 9.35 µM (active); in [8] it was 8.33 µM (active); in [9] it was 14.8 µM (active); in [4], 11.8 µM (active). The Potency is 26.4 µM (active) in [5] and 2.96 µM (active) in [7].
For `NC(=O)Nc1cc(-c2ccc(CN3CCOCC3)cc2)sc1C(N)=O`, the Potency in [1] was 16.6 µM (active); in test [2], 0.743 µM (active); in [3], 0.132 µM (active); in test [8] it was 0.833 µM (active); in test [9] it was 1.48 µM (active); in test [4] it was 1.66 µM (active). The Potency in test [5] was 7.43 µM (active); in test [6], 14.8 µM (active); in test [7] it was 11.8 µM (active).
For `Cc1nc(NC(=O)N2CCC[C@@H]2C(N)=O)sc1-c1ccnc(C(C)(C)C(F)(F)F)c1`, the Potency is 8.33 µM (active) in [1]; 1.87 µM (active) in test [2]; 3.32 µM (active) in test [3]; 4.69 µM (active) in test [9]; 3.32 µM (active) in test [5]; 20.9 µM (active) in test [6]. Also, in test [7], the Potency was 0.166 µM (active). For the same compound, in test [4], the Potency entry is “inactive”.
On to `O=C1NC(O)CCN1[C@@H]1O[C@H](CO)[C@H](O)[C@H]1O` (stereo partly specified), for which the Potency result in test [1], in test [2], in [9], in [6] and in [7] was “inactive” throughout. Besides, the Potency in [3] is 11.8 µM (active).
On to `COc1ccc(CCC(=O)c2c(O)cc(O[C@@H]3O[C@H](CO)[C@@H](O)[C@H](O)[C@@H]3O[C@@H]3O[C@@H](C)[C@H](O)[C@@H](O)[C@@H]3O)cc2O)cc1O`, for which the Potency in test [1] was 8.33 µM (active); in [2], 5.26 µM (active); in [3], 7.43 µM (active); in test [8], 9.35 µM (active); in test [9], 7.43 µM (active); in [4], 7.43 µM (active). In addition, the Potency result in [6] and in [7] was “inactive” in each case.
In the case of `CC(C)[C@H](CO)Nc1nc(Nc2cccc(Cl)c2)c2ncn(C(C)C)c2n1`, the Potency in test [1] is 18.7 µM (active); in test [2] it was 5.26 µM (active); in test [3], 6.62 µM (active); in [8] it was 13.2 µM (active); in test [9], 18.7 µM (active); in test [4], 16.6 µM (active). Further, the values for the Potency in [5], in test [6] and in test [7] were 26.4 µM (active), 20.9 µM (active) and 11.8 µM (active), respectively.
For `COc1ccnc2[nH]cc(C(=O)C(=O)N3CCN(C(=O)c4ccccc4)C[C@@H]3C)c12`, the Potency entry in [1], in test [2], in [3], in test [10], in [9] and in [4] was “inactive” throughout. The Potency result in test [5], in test [6] and in [7] was “inactive” in each case.
As for `O=C1CSC(=O)N1C(CCc1ccncc1)COc1ccc(-c2cccc([N+](=O)[O-])c2)cc1` (stereo unspecified), the Potency in test [1] is 8.33 µM (active); in [2] it was 13.2 µM (active); in test [8], 4.18 µM (active); in [9], 16.6 µM (active); in test [5] it was 7.43 µM (active); in [7], 11.8 µM (active).
Turning to `COc1cc2c(Nc3ccc(Cl)c(Cl)c3F)ncnc2cc1OCC1C[C@@H]2CN(C)C[C@H]2C1`, the Potency in [1] is 23.5 µM (active); in test [3], 2.35 µM (active); in test [8], 2.64 µM (active); in test [10] it was 2.35 µM (active); in test [9], 1.87 µM (active); in [4] it was 1.32 µM (active). The Potency in test [5] was 8.33 µM (active); in [6] it was 20.9 µM (active); in test [7], 5.9 µM (active).
Regarding `O=C(NNC(=O)c1ccc(CNS(=O)(=O)c2ccc(F)c(Cl)c2)cc1)c1ccccc1`, the Potency result in [1], in test [2], in test [8], in [10], in test [9] and in test [4] was “inactive” in each case. In addition, the Potency result in test [5], in test [6] and in [7] was “inactive” each time.
